This passage reports growth inhibition results from PubChem BioAssay (NCI).

The nature of assay [1]: NCI Yeast Anticancer Drug Screen. Data for the rad50 strain (AID 155).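 Note: 0% = growth of vehicle-only cultures of the same strain.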 The settings on record: S. cerevisiae rad50 strain growth inhibition, active compounds read high. An outline of the steps:
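Growth of the mutant yeast was measured after compound exposure and referenced to vehicle-treated cultures.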

Assay [2] can be described thus: NCI Yeast Anticancer Drug Screen. Data for the mec2-1 strain (AID 157). The following applies: S. cerevisiae mec2-1 strain, active compounds read high. An outline of the steps: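 Test agents were screened against the mec2-1 yeast strain, with defined DNA repair or cell cycle alteration. Growth was scored as inhibition against vehicle-only controls.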
Assay [3] in a line: NCI Yeast Anticancer Drug Screen. Data for the sgs1 mgt1 strain (AID 161).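 Note: 0% = growth of cultures given vehicle only.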 The settings on record: S. cerevisiae sgs1 mgt1 strain, active compounds read high. The procedure, abridged: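 Genetically altered yeast, compound exposure, growth inhibition relative to vehicle.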
Assay [4] in a line: NCI Yeast Anticancer Drug Screen. Data for the cln2 rad14 strain (AID 165).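 Note: 0% = growth equal to vehicle treated cultures.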 The settings on record: S. cerevisiae cln2 rad14 strain, active compounds read high. An outline of the steps: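 Growth of compound-exposed yeast (cln2 rad14 genotype) measured and expressed as inhibition relative to vehicle.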
Assay [5] in a line: NCI Yeast Anticancer Drug Screen. Data for the bub3 strain (AID 167). The following applies: S. cerevisiae bub3 mutant strain, active compounds read high. The procedure, abridged: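 Whole-cell yeast assay. The mutant strain was incubated with compounds, and growth inhibition was determined by comparison with vehicle-treated cells.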
Assay [6] is described as follows: NCI Yeast Anticancer Drug Screen. Data for the mlh1 rad18 strain (AID 175). The following applies: S. cerevisiae mlh1 rad18 strain growth inhibition, active compounds read high. An outline of the steps: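 In this whole-cell yeast screen, a strain with altered DNA damage repair is challenged with compound, and its growth is measured against matched vehicle-treated controls.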

Setting [7] is: at 5.0 µM (retest, dose inferred, filed as 0.5).
Setting [8] is: at 50.0 µM (retest, dose inferred, filed as 5.0).

Compounds without any hit were thinned out: in the full panel of roughly 79,000, 15% have a hit. Unmarked numbers belong to inactive results. The source made the active and inactive calls. Cut-off read from the data, not from the text of the source: active = growth inhibition above about 70%; inactive = the rest.

As for `O=C(Oc1ccccc1)c1ccc2ccccc2c1O`, the growth inhibition is -4% in assay [1] (setting [7]); -38% in assay [1] (setting [8]); 15.8% in assay [1] (at 50.0 µM); -5% in assay [2] (setting [7]); -35% in assay [2] (setting [8]); 6.05% in assay [2] (at 50.0 µM). For the same molecule, the growth inhibition in assay [3] (setting [7]) is -5%; in assay [3] (setting [8]), -14%; in assay [3] (at 50.0 µM) it was 2.7%; in assay [4] (setting [7]) it was -2%; in assay [4] (setting [8]), -59%; in assay [4] (at 50.0 µM), -47.1%. For the same molecule, the growth inhibition in assay [5] (setting [7]) is 36%; in assay [5] (setting [8]), 52%; in assay [5] (at 50.0 µM), 77.7% (active); in assay [6] (setting [7]), -4%; in assay [6] (setting [8]) it was -27%; in assay [6] (at 50.0 µM), 4.1%.
Regarding `Cn1c(CCC2(C)Cc3ccccc3C(=O)O2)cc2ccccc2c1=O` (configuration not stated), the growth inhibition is 3% in assay [1] (setting [7]); 31% in assay [1] (setting [8]); 55.2% in assay [1] (at 50.0 µM); -6% in assay [2] (setting [7]); 48% in assay [2] (setting [8]); 69.7% in assay [2] (at 50.0 µM). Further, the growth inhibition in assay [3] (setting [7]) is 0%; in assay [3] (setting [8]), 79% (active); in assay [3] (at 50.0 µM), 73.9% (active); in assay [4] (setting [7]) it was -11%; in assay [4] (setting [8]), 27%; in assay [4] (at 50.0 µM), 28.4%. Besides, the growth inhibition in assay [5] (setting [7]) is -27%; in assay [5] (setting [8]), 86% (active); in assay [5] (at 50.0 µM) it was 75.3% (active); in assay [6] (setting [7]), 2%; in assay [6] (setting [8]), 48%; in assay [6] (at 50.0 µM) it was 49%.
As for `Fc1ccc(NC(=S)SCc2ccco2)cc1`, the growth inhibition is 5% in assay [1] (setting [7]); 87% (active) in assay [1] (setting [8]); 89% (active) in assay [1] (at 50.0 µM); 0% in assay [2] (setting [7]); 71% (active) in assay [2] (setting [8]); 61.6% in assay [2] (at 50.0 µM). For the same molecule, the growth inhibition in assay [3] (setting [7]) is 5%; in assay [3] (setting [8]) it was 67%; in assay [3] (at 50.0 µM), 84.7% (active); in assay [4] (setting [7]) it was 1%; in assay [4] (setting [8]) it was 24%; in assay [4] (at 50.0 µM), 42.5%. Also, the growth inhibition in assay [5] (setting [7]) was -5%; in assay [5] (setting [8]) it was 34%; in assay [5] (at 50.0 µM), 26.6%; in assay [6] (setting [7]) it was 1%; in assay [6] (setting [8]), 77% (active); in assay [6] (at 50.0 µM), 95.4% (active).
With `N#Cc1c(-c2ccc(Cl)c(Cl)c2)c(-c2ccc(Cl)c(Cl)c2)nn(CCO)c1=O`, the growth inhibition in assay [1] (setting [7]) is 73% (active); in assay [1] (setting [8]), 96% (active); in assay [1] (at 50.0 µM) it was 97.8% (active); in assay [2] (setting [7]), 44%; in assay [2] (setting [8]), 98% (active); in assay [2] (at 50.0 µM), 97.6% (active). In addition, the growth inhibition is 50% in assay [3] (setting [7]); 97% (active) in assay [3] (setting [8]); 97.5% (active) in assay [3] (at 50.0 µM); 39% in assay [4] (setting [7]); 95% (active) in assay [4] (setting [8]); 96.8% (active) in assay [4] (at 50.0 µM). For the same molecule, the growth inhibition in assay [5] (setting [7]) is 43%; in assay [5] (setting [8]), 97% (active); in assay [5] (at 50.0 µM), 96.3% (active); in assay [6] (setting [7]), 72% (active); in assay [6] (setting [8]), 96% (active); in assay [6] (at 50.0 µM) it was 97.5% (active).
For `Cc1c2cnccc2c(C)c2c1c1ccccc1n2Cc1ccccc1`, the growth inhibition is 3% in assay [1] (setting [7]); 98% (active) in assay [1] (setting [8]); 89% (active) in assay [1] (at 50.0 µM); -2% in assay [2] (setting [7]); 75% (active) in assay [2] (setting [8]); 25.5% in assay [2] (at 50.0 µM). Also, the growth inhibition in assay [3] (setting [7]) was -2%; in assay [3] (setting [8]), 94% (active); in assay [3] (at 50.0 µM), 48.8%; in assay [4] (setting [7]), -1%; in assay [4] (setting [8]), 91% (active); in assay [4] (at 50.0 µM), 28.4%. The growth inhibition was -3% in assay [5] (setting [7]); 93% (active) in assay [5] (setting [8]); 59.5% in assay [5] (at 50.0 µM); -8% in assay [6] (setting [7]); 97% (active) in assay [6] (setting [8]); 62.7% in assay [6] (at 50.0 µM).
As for `O=C(Nc1ccc(O)cc1O)c1ccccc1`, the growth inhibition in assay [1] (setting [7]) was 2%; in assay [1] (setting [8]) it was 53%; in assay [1] (at 50.0 µM), 85% (active); in assay [2] (setting [7]) it was -15%; in assay [2] (setting [8]), 61%; in assay [2] (at 50.0 µM), 76.7% (active). The growth inhibition in assay [3] (setting [7]) is 6%; in assay [3] (setting [8]), 82% (active); in assay [3] (at 50.0 µM) it was 90.4% (active); in assay [4] (setting [7]), 7%; in assay [4] (setting [8]) it was 50%; in assay [4] (at 50.0 µM) it was 72.3% (active). The growth inhibition in assay [5] (setting [7]) is 11%; in assay [5] (setting [8]) it was 46%; in assay [5] (at 50.0 µM) it was 89.2% (active); in assay [6] (setting [7]), 3%; in assay [6] (setting [8]) it was 76% (active); in assay [6] (at 50.0 µM) it was 85.1% (active).
`Cc1cc2nc3[nH]c4c(Cl)cc(Cl)cc4c3nc2cc1C`: the growth inhibition in assay [1] (setting [7]) is 26%; in assay [1] (setting [8]) it was 28%; in assay [1] (at 50.0 µM), -36.8%; in assay [2] (setting [7]) it was 14%; in assay [2] (setting [8]) it was 10%; in assay [2] (at 50.0 µM), -28.6%. In addition, the growth inhibition in assay [3] (setting [7]) is 3%; in assay [3] (setting [8]) it was 3%; in assay [3] (at 50.0 µM), -7.3%; in assay [4] (setting [7]) it was -10%; in assay [4] (setting [8]) it was 5%; in assay [4] (at 50.0 µM), 56.4%. For the same molecule, the growth inhibition in assay [5] (setting [7]) is -4%; in assay [5] (setting [8]), 8%; in assay [5] (at 50.0 µM) it was -70.8%; in assay [6] (setting [7]) it was 4%; in assay [6] (setting [8]), 19%; in assay [6] (at 50.0 µM) it was -20.6%.
As to `N#CC(Nc1cccc(C(F)(F)F)c1)c1ccccc1C(F)(F)F` (configuration not stated), the growth inhibition in assay [1] (setting [7]) is -4%; in assay [1] (setting [8]), 97% (active); in assay [1] (at 50.0 µM), 86% (active); in assay [2] (setting [7]), 3%; in assay [2] (setting [8]), 97% (active); in assay [2] (at 50.0 µM) it was 92% (active). Besides, the growth inhibition is -11% in assay [3] (setting [7]); 97% (active) in assay [3] (setting [8]); 90.1% (active) in assay [3] (at 50.0 µM); 25% in assay [4] (setting [7]); 46% in assay [4] (setting [8]); 89% (active) in assay [4] (at 50.0 µM). Moreover, the growth inhibition in assay [5] (setting [7]) is 10%; in assay [5] (setting [8]), 97% (active); in assay [5] (at 50.0 µM) it was 90.5% (active); in assay [6] (setting [7]), -12%; in assay [6] (setting [8]) it was 98% (active); in assay [6] (at 50.0 µM), 84.8% (active).
On to `O=S(=O)(N=S(c1ccc(Cl)cc1)c1ccc(Cl)cc1)c1ccccc1`, for which the growth inhibition in assay [1] (setting [7]) is 0%; in assay [1] (setting [8]), 10%; in assay [1] (at 50.0 µM), 49.2%; in assay [2] (setting [7]), -8%; in assay [2] (setting [8]), 5%; in assay [2] (at 50.0 µM) it was -14.4%. The growth inhibition in assay [3] (setting [7]) was -1%; in assay [3] (setting [8]), 12%; in assay [3] (at 50.0 µM), 4.5%; in assay [4] (setting [7]), 9%; in assay [4] (setting [8]), 28%; in assay [4] (at 50.0 µM), -32.4%. The growth inhibition was 5% in assay [5] (setting [7]); 19% in assay [5] (setting [8]); 27.2% in assay [5] (at 50.0 µM); 0% in assay [6] (setting [7]); 10% in assay [6] (setting [8]); 12.8% in assay [6] (at 50.0 µM).
